Measurements as given in ChEMBL document CHEMBL3988442, “University of Dundee, Small-Polar-MMV Screening Library” (2021).
In all, about 48,000 compounds went through this assay and about 13,000 (27%) showed an effect of 50% or more. This is one part of the list.

These compounds were tested on Wolbachia pipientis (assay: Anti-Wolbachia Cell-Based Screen). Settings: 5 µM.
Format: functional
Design: scale not given: in the data most compounds retested in dose-response had high values

SMILES | Percent Effect [%]
Cc1ccccc1CN1CCN(C(=O)CN2CCOC2=O)CC1 | -7.914
Cc1cnn(CC(C)NCc2ccc(S(C)(=O)=O)cc2)c1 (stereo not drawn) | 4.95
O=C(NCCCn1cccn1)C1COCC(=O)N1Cc1ccccc1 (stereo not drawn) | -30.45
Cc1nc(CN2CCCC2Cn2cccn2)nc2ccccc12 (stereo not drawn) | 5.126
Cc1cc(F)ccc1CN1CCC(O)(CN2CCCCC2)C1 (stereo not drawn) | -5.371
CN(C)c1nccc(NC(=O)c2ccncc2)n1 | 2.726
CCc1cnc(N2CCC3(CC2)CCN(c2cnn(C)c2)C3=O)nc1 | -11.71
CC(C)c1ccc(CNC(c2ccc(F)cn2)C(C)C)cc1 (stereo not drawn) | 100.5
CN(CC(=O)N(C)C1CCCCC1)C1CCc2ccccc21 (stereo not drawn) | -4.106
NC(=O)CS(=O)(=O)Cc1ccc(OCc2ccc(F)cc2)cc1 | -22.33
NC1(c2nc(-c3cccs3)cc(=O)[nH]2)CCCC1 | 0.7263
O=C(O)C(F)(F)F.O=C(c1ccccn1)N1CCc2ncc(Cn3cccn3)n2CC1 | 108.7
COc1cc(C)ccc1OCc1nc(C(=O)N2CCC(C)CC2)co1 | -9.42
N#Cc1ccccc1CN(CC(N)=O)C1CCCC1 | -5.252
Cc1cnn(CC2CCCN2CCc2nc3ccccc3c(=O)[nH]2)c1 (stereo not drawn) | -0.3603
Cc1nn(C)c(C)c1S(=O)(=O)NCC1(C(N)=O)CCOCC1 | 87.99
CCc1ncc(C(=O)N2CCN(C(=O)COc3ccccc3)CC2)cn1 | 3.835
Cc1cc(C(=O)NCCn2nc3ccccn3c2=O)[nH]n1 | -11.84
CC(C)c1nnc(CN2CCN(C(C)c3nc(C4CC4)no3)CC2)o1 (stereo not drawn) | 138.5
CCNC(=O)N1CCC(c2ccccc2)C1 (stereo not drawn) | 124.1
CCOCCOc1ccccc1C(=O)N1CCCC(c2ncc[nH]2)C1 (stereo not drawn) | -24.68
Cc1ccccc1C(=O)Nc1ccc(OC2CCN(C)CC2)cc1 | -1.73
Cc1ccc(CN2CCC3(CCC3NC(=O)c3ccn(C)c3)CC2)s1.O=C(O)C(F)(F)F (stereo not drawn) | 90.78
O=C(NCc1cnc2n1CCN(CC1CC1)C2)C1CC1.O=C(O)C(F)(F)F | 80.69

SMILES | Percent Effect [%]
CC(=O)N1CCN(C(=O)NCc2csc(Br)c2)CC1 | 1.629
NS(=O)(=O)c1cnc(NCC2(c3cccc(F)c3)CCOCC2)s1 | -14.69
CCOCCCn1c(NC(=O)c2ccc(C)nc2)nc2ccccc21 | 6.919
O=C(NCc1ccncc1)C1CN(c2nc3ccccc3s2)CCN1 (stereo not drawn) | 6.015
COC(=O)c1cc2c(OC)c(OC)c(OC)cc2[nH]1 | 120.2
CC(C)NC(=O)CCNC(=O)Nc1cnn(-c2ccccc2Cl)c1 | -14.09
Cc1noc(NC(=O)c2ccc(C)c(F)c2)n1 | 6.644
c1coc(-c2noc(CN3CCc4c(ncn4C4CC4)C3)n2)c1 | -13.05
Cn1ccnc1CN1CCN(c2ccc(C#N)cc2F)CC1 | 2.933
CNC(=O)C1(Cc2cc(C(C)C)no2)CCN(Cc2ccccn2)C1 (stereo not drawn) | 108.3
COCCO[C@@H]1CCN(C(=O)c2ccc[nH]2)[C@H]1Cc1cnn(C)c1 | -18.74
CCC1=N[C@@]2(CC[C@@H]3CN(S(=O)(=O)CC(C)C)C[C@@H]32)C(=O)N1CC | 2.129
O=C(NC1CC1)c1cc(NC(=O)N2CCOCC2)ccc1Cl | -10.77
Cc1nc(CO[C@H]2CN(C(=O)c3cccn3C)[C@@H]3COC[C@H]23)cs1.O=C(O)C(F)(F)F | -15.2
O=C(NCCN1CCOCC1)c1cc(COc2ccccc2F)[nH]n1 | -10.47
Cc1ccc(C)c2c(O)cc(CNCCNC(=O)C(C)C)nc12 | -21.09
CCN(CCn1cccn1)Cc1nc(-c2cc(F)ccc2F)oc1C | -20.47
Cc1ccc2c(c1)c(CNC(C)Cn1ccnc1)nn2C (stereo not drawn) | 4.186
CC(=O)Nc1ccc2c(c1)nc1n2[C@@H](CNCc2ccccc2)COC1 | -2.529
COCCn1/c(=N\C(=O)CN(C)S(C)(=O)=O)sc2cc(C)ccc21 | -2.711
O=C(CCc1nccs1)N1CCN(c2nccs2)CC1 | 116.1
CC(C)NC(=O)c1cc2c(s1)CCN2c1ncccn1 | 92.76
NC(=O)COc1cccc(CN2CCCC2c2ccc[nH]2)c1 (stereo not drawn) | 11.28
CS(=O)(=O)Cc1noc(CN(Cc2ccco2)c2ccccc2)n1 | -3.718

SMILES | Percent Effect [%]
Cc1ncsc1C(=O)NCCSCCCO | -0.9457
CCOc1ccccc1NC(=O)NCc1ccoc1 | 6.288
COC1CN(C(=O)CC2CCCC2)CCC(=O)N(C)c2ccccc21 (stereo not drawn) | 101.3
OC(CN(Cc1ccccc1)Cc1cccnc1)c1cccs1 (stereo not drawn) | -7.082
Cc1cc(NC(N)=O)ccc1OCC(F)(F)F | 6.991
COC(=O)C(C)(C)NC(=O)c1cnc(C(C)(C)C)s1 | -1.472
CCOc1cc(-c2cc(=O)n3c(n2)CCCCC3)ccc1O | 95.98
Cc1cc(-n2cncn2)ccc1C(=O)N(C)CC(F)(F)C(F)(F)F | -10.14
O=C(CCCc1ccccn1)N1CCOc2ccc(F)cc21 | -6.681
Cc1cccc(CN2CCc3onc(CO)c3C2)n1.O=C(O)C(F)(F)F | 107.8
Cc1noc(C)c1CCNc1nccc(CCC(F)(F)F)n1 | 1.118
CN(CCc1ccccn1)[C@@H]1CCN(c2cc(C(N)=O)ccn2)C[C@H]1O | -0.6803
Cc1cc(-n2cccn2)ccc1CN1CCC(O)(CN2CCCCC2)C1 (stereo not drawn) | -16.49
Cc1ncccc1OC1(C(=O)NCCCN2CCOCC2)CCNCC1 | -8.588
CC(=O)N1CCCN(C(=O)NCCCc2cn[nH]c2C)CC1 | 5.241
CCNc1cc2c(nn1)CCN(C(=O)CCc1c(C)noc1Cl)C2 | 92.82
CCn1ncc(S(=O)(=O)N2CCCC3(CC=CNC3=O)C2)c1C (stereo not drawn) | 120.2
CCOc1ccccc1OCCN(C)Cc1ncnn1CC | -5.335
CCCN(C(=O)COC)c1nc2c(s1)CCc1c-2cnn1C | 1.347
CN(C)Cc1ccnc(C2CCCN2Cc2cc3ccccc3s2)n1 (stereo not drawn) | 97.93
COc1ccc(N2CCC(NC(=O)c3ccc(C#N)cc3)CC2)cc1 | 89.14
O=C1NC2(CCc3ccccc31)CCN(C(=O)c1cccnc1)C2 (stereo not drawn) | 113.1
Cc1nn(C)c(C)c1-c1cnc(CC2CCNC2)cn1 (stereo not drawn) | 90.84
CNCc1cn(CC2CCN(CC(C)(C)CN3CCCC3)CC2)nn1 | -11.44

SMILES | Percent Effect [%]
O=C(NC1CCCc2c1[nH]c1ccc(F)cc21)c1n[nH]c2c1CCCC2 (stereo not drawn) | 120.6
CN(Cc1ccncc1)C(=O)c1ccc(F)c(NS(C)(=O)=O)c1 | 4.431
COc1ccc(S(=O)(=O)NC(=O)COC2CCCCC2)cc1C | 99.33
CSc1cccc(CNC(=O)C2CC(=O)N(C3CC3)C2)c1 (stereo not drawn) | -14.89
N#Cc1cccc(CN2CCN(Cc3cscn3)CC2)c1 | -8.185
CCO[C@H]1CC[C@H]2[C@H]1OCCN2CCOCc1ccccc1.O=C(O)C(F)(F)F | -37.65
Cn1nc(C(=O)N2CCCC2)c2c1CN(CC1CCOCC1)C2 | -10.68
Cc1[nH]ncc1CCCNC(=O)N1CCOC(C)C1 (stereo not drawn) | -4.876
Cc1cc(C(=O)N2CCCCC2c2nc(C)cs2)[nH]n1 (stereo not drawn) | 5.063
Cc1noc(C)c1CN1CCCC2(C1)CN(Cc1nccn1C)CCO2.O=C(O)C(F)(F)F.O=C(O)C(F)(F)F (stereo not drawn) | -4.465
Cc1cccc(CN2C[C@@H]3COC[C@]3(CNC(=O)c3ccsc3)C2)n1.O=C(O)C(F)(F)F.O=C(O)C(F)(F)F | 8.722
COc1ccc(C)cc1CN1CCN(Cc2nccn2C)CC1 | -6.315
Cc1c(F)cccc1CN1CCn2nc(CNC(=O)N(C)C)cc2C1 | 9.061
Cn1ccc(C(=O)NC2CCC23CCN(C(=O)c2ccncc2)CC3)c1.O=C(O)C(F)(F)F (stereo not drawn) | -9.033
COCC(C)N(C)C(=O)c1ccc2nncn2c1 (stereo not drawn) | 2.79
COCCN(CCc1ccccc1)Cc1nc2c(cnn2C)c(=O)[nH]1 | 10.98
CCC1CCCCN1C(=O)Cn1nc(-c2ccc(C)s2)cc(N)c1=O (stereo not drawn) | 132.6
CC(C)C(C)NC(=O)Nc1ccc(F)c(C(N)=O)c1 (stereo not drawn) | 114.2
CCCn1[nH]cc/c1=N\C(=O)CN1CCc2cnc(C(C)C)nc2C1 | 129.2
O=C(NCC1CC1)C1CN(Cc2cccs2)Cc2ccnn2C1 (stereo not drawn) | 124.8
CC(NCc1nnc2n1CCCC2)c1nc(-c2cccs2)no1 (stereo not drawn) | -0.8773
